The record followed here is PubChem BioAssay (NCI).

Each structure is given as a SMILES string. This is part of a sample that, as a whole, favours compounds with a hit. Of some 83,000 tested, about 20% had one in any assay.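 Single-dose data. Exposure time 48 hours. Values below 10 considered active.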 The source made the active and inactive calls.

In the first test the test system is UACC-62 melanoma. Put plainly: NCI-60 one-dose screen, 48 h (100 = growth as untreated, 0 = no growth, -100 = all killed). The settings on record: 10 µM unless noted.
For `O=C1Nc2ccccc2/C1=C/c1cn(C(=O)c2c(Cl)cccc2Cl)c2ccccc12`, the growth is 36.7% (inactive).

`C=CCn1c(C)nc2cc(Nc3nc(N4CCCC4)nc4ccccc34)ccc21`: the growth was 113% (inactive).

Consider `COc1ccc2nc(NNC(=O)c3cnccn3)c3cccn3c2c1`, for which the growth is -34.2% (active).

Consider `CC(=O)OC1CCC2(C)C(=CC3C4CCC(=O)C4(C)CCC32)C1` (stereo unspecified), for which the growth was 101% (inactive).

`Cc1ccc(-n2c(-c3ccccc3)c(-c3ccccc3)c3c(SCC(=O)n4[nH]c(N)cc4=O)ncnc32)cc1`: the growth was 77.4% (inactive).

As to `C[C@@H]1N=C(c2ccc3ccccc3n2)Nc2nc3ccccn3c2C1=O`, the growth is 90.1% (inactive).

On to `N[C@@H](CCCCNCC(=O)O)C(=O)O`, for which the growth is 94.4% (inactive).

With `Clc1cccc(Cl)c1C(Nc1nc2ccccc2s1)Nc1nc2ccccc2s1`, the growth is 95.7% (inactive).

On to `COc1cc(/C=C/C(=O)c2c(C)nc3ccccc3c2C)ccc1OCCCN1CCN(C(=O)c2ccco2)CC1`, for which the growth is 65.9% (inactive).

With `Cc1ccc(Cc2cnc(NC(=O)c3ccc4noc(-c5ccccc5)c4c3)s2)cc1`, the growth is 77% (inactive).

Turning to `CC(=O)c1nc(Nc2ccc(C)cc2)sc1C`, the growth is 98.6% (inactive).

Turning to `Cc1c(C(=O)OC(=NC2CCCCC2)NC2CCCCC2)sc2c1c(=O)nc1c(C#N)n[nH]n12`, the growth was 106% (inactive).

Take `O=C(CCc1nnc(CN(c2ccccc2)c2ccccc2)o1)c1nc2ccccc2[nH]1`: the growth is 69.4% (inactive).

Consider `O=C(CC(SCc1ccccc1)c1ccccc1)c1ccccc1` (stereo unspecified), for which the growth is 85.3% (inactive).

For `COc1ccc(-c2nc3ccc4[nH]ncc4c3c3c2CCCC3)cc1B(O)O`, the growth is 47.1% (inactive).

Turning to `CC(C)(C)OC(=O)Nc1ccc2c(c1)C(NC(=O)Nc1cccc(C#N)c1)CC(C)(C)O2` (stereo unspecified), the growth was 34.6% (inactive).

Consider `O=C(NCCc1ccc(O)c(O)c1)C12CC3CC(CC(C3)C1)C2`, for which the growth is 90.3% (inactive).

On to `CC1=NOC(=O)/C1=C\c1ccc(O)cc1`, for which the growth was 100% (inactive).

Consider `O=C1/C(=C\c2cccnc2)SC(=S)N1CCc1ccc(O)cc1`, for which the growth is 59.9% (inactive).

Turning to `Cn1cc(-c2csc(-c3cccc(F)c3)n2)c2cccnc21`, the growth is -67% [100 µM] (active).

Turning to `C=CCn1c(C)nc2cc(Nc3nc(Cl)nc4ccccc34)ccc21`, the growth is 93.1% (inactive).

As to `O=C(NC(Cc1nnc2n(Cc3ccccc3)c(=O)c3c4c(sc3n12)CCCC4)c1ccc(Cl)cc1)c1ccccc1` (stereo unspecified), the growth is 63.1% (inactive).

For `N#Cc1c(-c2cccc(Cl)c2)cc(-c2cccc(Cl)c2)[nH]c1=O`, the growth was 45.2% (inactive).

For `Clc1cccc(Cl)c1/C=C/c1cc(/C=C/c2c(Cl)cccc2Cl)[nH]n1`, the growth is 38.8% (inactive).

As to `O=C1c2cccc(NCCN=Cc3cc([N+](=O)[O-])ccc3O)c2C(=O)c2c(NCCN=Cc3cc([N+](=O)[O-])ccc3O)cccc21`, the growth was 90.2% (inactive).

Regarding `COC(=O)[C@H](CSC)N(C)C(=O)[C@@H]1CSSC[C@@H](NC(=O)c2nc3ccccc3cc2O)C(=O)NCC(=O)N1C`, the growth is 60% (inactive).

For the compound `O=C1N=c2cc3c(cc2=C/C1=C/c1sc(=S)n(CCc2ccc(O)cc2)c1O)OCCO3`, the growth is 20.7% (inactive).

Take `O=C1CC(N2C(=O)/C(=C/C(Cl)=C\c3ccc([N+](=O)[O-])cc3)SC2=S)C(=O)N1c1ccc(O)cc1` (stereo unspecified): the growth is -63.2% (active).

Regarding `CC(C)(C)C(CCc1ccc(Cl)cc1)N1CCN(C2CCCCC2)CC1` (stereo unspecified), the growth was 46.8% (inactive).

Take `COC1=C(OC)C(=O)C(OC)=C(OC)C1=O`: the growth is 102% (inactive).

As for `COc1cc2ncn3c(=O)c4c5c(sc4nc3c2cc1OC)CCCC5`, the growth is 93.4% (inactive).

Turning to `CCn1c(C)nc2cc(C(N)=O)ccc21`, the growth is 89.2% (inactive).

`O=C(CCCCCCSc1nc(-c2ccccc2)cc(-c2ccc(Cl)cc2)n1)NO`: the growth is -1.11% (active).

Regarding `O=C(Nc1cccc(C(F)(F)F)c1)Nc1cccc(C(F)(F)F)c1`, the growth is 10.6% (inactive).

`COc1ccc(NC(=O)c2nc(-c3cc(OC)c(OC)c(OC)c3)n(-c3cccc4ccccc34)n2)cc1OC`: the growth was 31% (inactive).

For the compound `CCSC1=NC2C(N(CC)C(=O)N2CC)N1/N=C/C=C/c1ccccc1[N+](=O)[O-]` (stereo unspecified), the growth is 25.5% (inactive).

With `CC(C)C(=O)Nc1n[nH]c2cc(-c3cccc(NS(=O)(=O)C4CC4)c3)ccc12`, the growth was 54.4% (inactive).

In the case of `Cn1c(=O)c2[nH]c(NN)nc2n(C)c1=O`, the growth was 114% (inactive).

A further test relates to LOX IMVI melanoma. Described as above. The conditions noted are these: 10 µM unless noted.
`O=C1Nc2ccccc2/C1=C/c1cn(C(=O)c2c(Cl)cccc2Cl)c2ccccc12`: the growth was 48.4% (inactive).

In the case of `C=CCn1c(C)nc2cc(Nc3nc(N4CCCC4)nc4ccccc34)ccc21`, the growth was 2.4% (active).

For `COc1ccc2nc(NNC(=O)c3cnccn3)c3cccn3c2c1`, the growth was -36.3% (active).

Regarding `CC(=O)OC1CCC2(C)C(=CC3C4CCC(=O)C4(C)CCC32)C1` (stereo unspecified), the growth was 100% (inactive).

As to `Cc1ccc(-n2c(-c3ccccc3)c(-c3ccccc3)c3c(SCC(=O)n4[nH]c(N)cc4=O)ncnc32)cc1`, the growth is 97.7% (inactive).

For the compound `C[C@@H]1N=C(c2ccc3ccccc3n2)Nc2nc3ccccn3c2C1=O`, the growth is 93% (inactive).

As to `N[C@@H](CCCCNCC(=O)O)C(=O)O`, the growth was 100% (inactive).

`Clc1cccc(Cl)c1C(Nc1nc2ccccc2s1)Nc1nc2ccccc2s1`: the growth is 86.1% (inactive).

Take `COc1cc(/C=C/C(=O)c2c(C)nc3ccccc3c2C)ccc1OCCCN1CCN(C(=O)c2ccco2)CC1`: the growth was 81.9% (inactive).

Regarding `Cc1ccc(Cc2cnc(NC(=O)c3ccc4noc(-c5ccccc5)c4c3)s2)cc1`, the growth was 93.1% (inactive).

Turning to `CC(=O)c1nc(Nc2ccc(C)cc2)sc1C`, the growth is 100% (inactive).

For `Cc1c(C(=O)OC(=NC2CCCCC2)NC2CCCCC2)sc2c1c(=O)nc1c(C#N)n[nH]n12`, the growth was 94.8% (inactive).

For `O=C(CCc1nnc(CN(c2ccccc2)c2ccccc2)o1)c1nc2ccccc2[nH]1`, the growth was 80.3% (inactive).

Turning to `O=C(CC(SCc1ccccc1)c1ccccc1)c1ccccc1` (stereo unspecified), the growth is 85.6% (inactive).

As for `COc1ccc(-c2nc3ccc4[nH]ncc4c3c3c2CCCC3)cc1B(O)O`, the growth was 40.4% (inactive).

As for `CC(C)(C)OC(=O)Nc1ccc2c(c1)C(NC(=O)Nc1cccc(C#N)c1)CC(C)(C)O2` (stereo unspecified), the growth was 26.9% (inactive).

As for `O=C(NCCc1ccc(O)c(O)c1)C12CC3CC(CC(C3)C1)C2`, the growth was 89.1% (inactive).

Take `CC1=NOC(=O)/C1=C\c1ccc(O)cc1`: the growth is 96.8% (inactive).

On to `O=C1/C(=C\c2cccnc2)SC(=S)N1CCc1ccc(O)cc1`, for which the growth was 17.4% (inactive).

Take `Cn1cc(-c2csc(-c3cccc(F)c3)n2)c2cccnc21`: the growth is -54.3% [100 µM] (active).

As to `C=CCn1c(C)nc2cc(Nc3nc(Cl)nc4ccccc34)ccc21`, the growth is 104% (inactive).

For `O=C(NC(Cc1nnc2n(Cc3ccccc3)c(=O)c3c4c(sc3n12)CCCC4)c1ccc(Cl)cc1)c1ccccc1` (stereo unspecified), the growth was 79.4% (inactive).

With `N#Cc1c(-c2cccc(Cl)c2)cc(-c2cccc(Cl)c2)[nH]c1=O`, the growth is 72.3% (inactive).

As to `Clc1cccc(Cl)c1/C=C/c1cc(/C=C/c2c(Cl)cccc2Cl)[nH]n1`, the growth was 46.3% (inactive).

In the case of `O=C1c2cccc(NCCN=Cc3cc([N+](=O)[O-])ccc3O)c2C(=O)c2c(NCCN=Cc3cc([N+](=O)[O-])ccc3O)cccc21`, the growth is 58.6% (inactive).

In the case of `COC(=O)[C@H](CSC)N(C)C(=O)[C@@H]1CSSC[C@@H](NC(=O)c2nc3ccccc3cc2O)C(=O)NCC(=O)N1C`, the growth was 48.3% (inactive).

For the compound `O=C1N=c2cc3c(cc2=C/C1=C/c1sc(=S)n(CCc2ccc(O)cc2)c1O)OCCO3`, the growth was 3.28% (active).

For the compound `O=C1CC(N2C(=O)/C(=C/C(Cl)=C\c3ccc([N+](=O)[O-])cc3)SC2=S)C(=O)N1c1ccc(O)cc1` (stereo unspecified), the growth was -83.7% (active).

For `CC(C)(C)C(CCc1ccc(Cl)cc1)N1CCN(C2CCCCC2)CC1` (stereo unspecified), the growth is -20.3% (active).

For the compound `COC1=C(OC)C(=O)C(OC)=C(OC)C1=O`, the growth is 90.7% (inactive).

On to `COc1cc2ncn3c(=O)c4c5c(sc4nc3c2cc1OC)CCCC5`, for which the growth was 98.6% (inactive).

With `CCn1c(C)nc2cc(C(N)=O)ccc21`, the growth was 91.6% (inactive).

Take `O=C(CCCCCCSc1nc(-c2ccccc2)cc(-c2ccc(Cl)cc2)n1)NO`: the growth is -78% (active).

`O=C(Nc1cccc(C(F)(F)F)c1)Nc1cccc(C(F)(F)F)c1`: the growth is 8.64% (active).

With `COc1ccc(NC(=O)c2nc(-c3cc(OC)c(OC)c(OC)c3)n(-c3cccc4ccccc34)n2)cc1OC`, the growth was 25.2% (inactive).

For the compound `CCSC1=NC2C(N(CC)C(=O)N2CC)N1/N=C/C=C/c1ccccc1[N+](=O)[O-]` (stereo unspecified), the growth was 14.3% (inactive).

Consider `CC(C)C(=O)Nc1n[nH]c2cc(-c3cccc(NS(=O)(=O)C4CC4)c3)ccc12`, for which the growth was 64.6% (inactive).

For the compound `Cn1c(=O)c2[nH]c(NN)nc2n(C)c1=O`, the growth was 101% (inactive).
